Where “and” joins values, the source holds several entries; their conditions need not be identical. Identical values can stand only once. About 2,000 (36%) of roughly 5,500 compounds were called active. Another 18% or so got no clear call; they are omitted. Rule as the data show it: active = normalized growth mostly below about 0.91 (no sharp cut-off); inconclusive = no clear call, values can overlap the other calls; inactive = mostly above about 0.92. The list shows a part of the results.
Assay: chemical genetic growth profiling, strain panel (AID 1159580);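 also: tested at 20 µM; growth read once vehicle control cultures reached saturation at 30 °C; 1 = growth at the plate median or of vehicle wells; lower values mean less growth of the strain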
Details: S. cerevisiae deletion strains, growth OD

Measured: normalized growth

Nc1c2c(nc3ccccc13)CCCC2
inactive: locus YAL013W, strain DEP1, stronger effect = lower value 1.02 | locus YAL021C, strain ccr4, stronger effect = lower value 0.985 | locus YAL026C, strain drs2, stronger effect = lower value 0.975 | locus YAL030W, strain snc1, stronger effect = lower value 1.01 | locus YAL040C, strain CLN3, stronger effect = lower value 1.02 | locus YBL061C, strain skt5, stronger effect = lower value 0.984 | locus YBR009C, strain hhf1, stronger effect = lower value 0.978 | locus YBR021W, strain FUR4, stronger effect = lower value 0.853 | locus YBR023C, strain chs3, stronger effect = lower value 0.993 | locus YBR171W, strain sec66, stronger effect = lower value 0.959 | locus YBR229C, strain ROT2, stronger effect = lower value 1.02 | locus YBR231C, strain swc5, stronger effect = lower value 0.981 | locus YBR279W, strain paf1, stronger effect = lower value 1 | locus YCL011C, strain gbp2, stronger effect = lower value 1 | locus YCL016C, strain dcc1, stronger effect = lower value 1.01 | locus YCL029C, strain bik1, stronger effect = lower value 1.02 | locus YCL069W, strain vba3, stronger effect = lower value 0.989 | locus YCR088W, strain abp1, stronger effect = lower value 0.993 | locus YDL005C, strain med2, stronger effect = lower value 0.977 | locus YDL035C, strain GPR1, stronger effect = lower value 1.01 | locus YDL040C, strain nat1, stronger effect = lower value 0.989 | locus YDL074C, strain BRE1, stronger effect = lower value 1.01 | locus YDL101C, strain DUN1, stronger effect = lower value 1.02 | locus YDL134C, strain PPH21, stronger effect = lower value 1 | locus YDL185W, strain tfp1, stronger effect = lower value 1.01 | locus YDL192W, strain arf1, stronger effect = lower value 1.01 | locus YDR001C, strain nth1, stronger effect = lower value 0.983 | locus YDR069C, strain doa4, stronger effect = lower value 0.936 | locus YDR101C, strain arx1, stronger effect = lower value 1.02 | locus YDR137W, strain rgp1, stronger effect = lower value 1.02 | locus YDR150W, strain NUM1, stronger effect = lower value 1.02 and 0.999 | locus YDR159W, strain sac3, stronger effect = lower value 0.939 | locus YDR162C, strain NBP2, stronger effect = lower value 1.02 | locus YDR195W, strain ref2 0.963 | locus YDR297W, strain sur2, stronger effect = lower value 0.986 | locus YDR318W, strain mcm21, stronger effect = lower value 1.01 | locus YDR334W, strain swr1, stronger effect = lower value 0.974 | locus YDR335W, strain msn5, stronger effect = lower value 0.992 | locus YDR388W, stronger effect = lower value 1 | locus YDR392W, strain spt3, stronger effect = lower value 0.939 | locus YDR502C, strain sam2, stronger effect = lower value 1.02 | locus YEL003W, strain gim4, stronger effect = lower value 0.973 | locus YEL037C, strain rad23, stronger effect = lower value 0.978 | locus YEL061C, strain CIN8 (second series), stronger effect = lower value 0.983 | locus YEL061C, strain CIN8, stronger effect = lower value 1.01 | locus YER002W, strain NOP16, stronger effect = lower value 0.997 | locus YER015W, strain faa2, stronger effect = lower value 0.987 | locus YER016W, strain bim1, stronger effect = lower value 0.994 | locus YER110C, stronger effect = lower value 1.02 | locus YER111C, strain swi4, stronger effect = lower value 0.988 | locus YER155C, strain BEM2 (second series), stronger effect = lower value 0.902 | locus YER155C, strain BEM2, stronger effect = lower value 1 | locus YER167W, strain BCK2, stronger effect = lower value 1.01 | locus YFR010W, strain ubp6, stronger effect = lower value 0.944 | locus YGL078C, strain dbp3, stronger effect = lower value 1.02 | locus YGL086W, strain mad1, stronger effect = lower value 1.01 | locus YGL167C, strain pmr1, stronger effect = lower value 0.978 | locus YGL173C, strain kem1, stronger effect = lower value 0.958 | locus YGL227W, strain vid30, stronger effect = lower value 0.993 | locus YGL240W, strain doc1, stronger effect = lower value 0.946 | locus YGL248W, strain PDE1, stronger effect = lower value 1.02 | locus YGL253W, strain hxk2, stronger effect = lower value 0.96 | locus YGR078C, strain PAC10, stronger effect = lower value 0.992 | locus YGR135W, strain pre9, stronger effect = lower value 0.987 | locus YGR229C, strain SMI1, stronger effect = lower value 1.02 | locus YGR252W, strain gcn5, stronger effect = lower value 0.977 | locus YHR013C, strain ard1, stronger effect = lower value 0.867 | locus YHR027C, strain rpn1, stronger effect = lower value 0.968 | locus YHR030C, strain SLT2, stronger effect = lower value 1.01 and 0.987 | locus YHR079C, strain IRE1 (second series), stronger effect = lower value 1.02 | locus YHR079C, strain IRE1, stronger effect = lower value 1 | locus YHR094C, strain hxt1, stronger effect = lower value 1.02 | locus YHR129C, strain ARP1, stronger effect = lower value 1.02 | locus YHR142W, strain chs7, stronger effect = lower value 1 | locus YHR200W, strain rpn10, stronger effect = lower value 1.01 | locus YIL066C, strain RNR3, stronger effect = lower value 1.02 | locus YIL073C, strain SPO22, stronger effect = lower value 1.14 | locus YIL125W, strain kgd1, stronger effect = lower value 1.02 | locus YIR030C, strain dcg1, stronger effect = lower value 1.02 | locus YJL092W, strain hpr5, stronger effect = lower value 0.983 | locus YJL095W, strain BCK1 (second series), stronger effect = lower value 0.991 | locus YJL095W, strain BCK1, stronger effect = lower value 1.01 and 1 | locus YJL115W, strain asf1, stronger effect = lower value 0.981 | locus YJL129C, strain trk1, stronger effect = lower value 0.997 | locus YJL134W, strain LCB3, stronger effect = lower value 1.01 | locus YJL154C, strain vps35, stronger effect = lower value 0.974 | locus YJL164C, strain tpk1, stronger effect = lower value 1.01 | locus YJL166W, strain qcr8, stronger effect = lower value 0.992 | locus YJL168C, strain set2, stronger effect = lower value 1.01 | locus YJL187C, strain SWE1 (second series), stronger effect = lower value 1.01 | locus YJR043C, strain POL32, stronger effect = lower value 1.04 | locus YJR066W, strain TOR1, stronger effect = lower value 0.987 | locus YJR075W, strain HOC1, stronger effect = lower value 0.976 | locus YKL009W, strain mrt4, stronger effect = lower value 1.01
